# Screening data deposited in PubChem by several laboratories.
# PfM18AAP inh: PfM18AAP inhibitors, malaria aminopeptidase, primary screen, biochemical, QFRET, recombinant enzyme; M18 aspartyl aminopeptidase (Plasmodium falciparum 3D7); H-Glu-NHMec fluorogenic cleavage; inhibition, % at 7.35 µM; 290,000 tested, 1.2% active; AID 1822, 2009;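 active means inhibition above the campaign mean inhibition over all tested compounds plus 3 SD, cut at about 28% in these data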;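 further: 0% = plate median of test compound wells and 100% = 2 mM ZnCl2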
# Pemphigus Ab inh: inhibitors of pemphigus antibody binding to DSG3, primary screen, biochemical, bead-based, flow cytometry, scFv-GFP; binding (percent of control), % at 10 µM; DSG3-coupled beads, scFv-anti-DSG3-GFP binding; active compounds read low; AID 588358, 2011; 310,000 tested, 0.48% active; Desmoglein-3 (Homo sapiens), P32926;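 active means binding more than 3 SD below its plate's average and above zero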;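 further: hits lower antibody fragment binding to DSG3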
# PAFAH2 inh: PAFAH2 enzyme inhibitors, primary screen, biochemical, fluorescence polarization, human; Platelet-activating factor acetylhydrolase 2, cytoplasmic (Homo sapiens), Q99487; recombinant PAFAH2, FP-rhodamine activity probe; inhibition, % at 3.39 µM; 340,000 tested, 0.99% active;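 active means inhibition above the mean over all tested compounds plus 3 SD, cut at about 30% in these data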;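 further: inhibitors block probe labeling of enzyme so polarization drops; 0% = enzyme with DMSO and 100% = wells lacking PAFAH2 protein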
# pPAFAH inh: pPAFAH enzyme inhibitors, primary screen, biochemical, fluorescence polarization, human; Platelet-activating factor acetylhydrolase (Homo sapiens), Q13093; recombinant pPAFAH, FP-rhodamine probe fluorescence polarization; inhibition, % at 3.39 µM; 330,000 tested, 1.5% active;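 active means inhibition above the mean inhibition across the screen plus 3 SD, cut at about 25% in these data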;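 further: inhibitors block binding of the rhodamine activity-based probe so polarization drops; 0% = enzyme with DMSO and 100% = wells lacking pPAFAH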
# Target sequence (Q13093 whole entry, looked up): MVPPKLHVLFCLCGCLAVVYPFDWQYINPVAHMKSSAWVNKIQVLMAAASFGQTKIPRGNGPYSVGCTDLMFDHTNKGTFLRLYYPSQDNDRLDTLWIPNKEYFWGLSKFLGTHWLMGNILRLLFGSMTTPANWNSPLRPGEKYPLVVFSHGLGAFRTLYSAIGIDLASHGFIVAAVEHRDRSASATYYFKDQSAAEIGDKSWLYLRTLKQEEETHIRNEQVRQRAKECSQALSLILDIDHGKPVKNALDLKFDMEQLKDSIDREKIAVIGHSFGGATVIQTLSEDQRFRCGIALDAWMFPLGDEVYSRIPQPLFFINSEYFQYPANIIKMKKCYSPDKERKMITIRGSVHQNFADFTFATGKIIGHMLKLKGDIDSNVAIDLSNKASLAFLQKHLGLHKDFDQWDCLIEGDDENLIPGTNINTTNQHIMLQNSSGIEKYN
# PAFAH1B2 FP inh: PAFAH1B2 enzyme inhibitors, primary screen, biochemical, fluorescence polarization, human; 340,000 tested, 1.2% active; inhibition, % at 3.39 µM; Platelet-activating factor acetylhydrolase IB subunit alpha2 (Homo sapiens), P68402; recombinant PAFAH1B2, FP-rhodamine activity probe;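 active means inhibition above the mean of all tested compounds plus 3 SD, cut at about 24% in these data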;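 further: 0% = enzyme with DMSO and 100% = wells lacking PAFAH1B2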
# PAFAH1B3 FP inh: PAFAH1B3 enzyme inhibitors, primary screen, biochemical, fluorescence polarization, human; Platelet-activating factor acetylhydrolase IB subunit alpha1 (Homo sapiens), Q15102; recombinant PAFAH1B3, FP-rhodamine probe; inhibition, % at 3.39 µM; 340,000 tested, 0.28% active;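 active means inhibition above the screen-wide average of all tested compounds plus 3 SD, cut at about 25% in these data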;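 further: 0% = enzyme with DMSO only and 100% = wells lacking PAFAH1B3 protein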
# PAFAH2 FP conf: PAFAH2 enzyme inhibitors, confirmation, biochemical, fluorescence polarization, human; AID 493030, 2011; recombinant PAFAH2, FP-rhodamine activity probe; inhibition, % at 3.39 µM; shares compounds with PAFAH2 inh; 2,300 tested, 65% active;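 active means mean inhibition over three repeats above a set limit taken from the earlier primary screen, cut at about 30% in these data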;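 further: inhibitor blocks binding of rhodamine activity probe so polarization falls; 0% = enzyme with DMSO and 100% = wells lacking PAFAH2 protein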
# Active calls of the source: *; / = no result shown. Only some compounds are listed: those with a hit (about 3.8% of all), similar ones and a draw of the others.
SMILES,PfM18AAP inh,Pemphigus Ab inh,PAFAH2 inh,pPAFAH inh,PAFAH1B2 FP inh,PAFAH1B3 FP inh,PAFAH2 FP conf
CCS(=O)(=O)N1CCC2(CC1)OCCN2S(=O)(=O)c1ccccc1,/,101,/,/,/,/,/
C[C@H]1CN([C@@H](C)CO)C(=O)c2cc(Br)cnc2O[C@@H]1CN(C)S(=O)(=O)c1ccccc1,/,109,/,/,/,/,/
Cc1ccc(-c2csc(/C(C#N)=C(\O)CCl)n2)cc1,-1,99,33*,/,-4,0,31*
CCOC(=O)CCCCCC(=O)Nc1ccc2c(c1)C(=O)N([C@H](C)CO)C[C@@H](C)[C@@H](CN(C)C(=O)CCC(F)(F)F)OCCCC[C@H](C)O2,/,98,/,/,/,/,/
O=C(COC(=O)c1ccccc1)Nc1ccc(Cl)cn1,3,100,46*,2,0,7,49*
O=C(COC(=O)/C=C/c1ccc(Cl)cc1)NC1CC1,/,102,52*,6,-2,6,34*
Cc1cccc(C(=O)N2c3ccccc3C(=O)OC2c2ccc3c(c2)OCO3)c1 (configuration not stated),-11,106,31*,-1,4,4,34*
CN(CC(=O)Nc1ccc(F)cc1)C(=O)COC(=O)CCN1C(=O)C2CC=CCC2C1=O (configuration not stated),1,118,2,3,5,8,/
O=C(COC(=O)c1ccc2c(c1)OCCO2)Nc1cccc(S(=O)(=O)N2CCOCC2)c1,-2,96,65*,4,4,0,56*
Cc1ccc(NC(=O)COC(=O)C2CC2C)c(S(=O)(=O)N2CCCCC2)c1 (configuration not stated),4,107,82*,5,-11,0,78*
C=CCOc1ccc(/C=C/C(=O)OCC(=O)NC2CCCCCCC2)cc1,4,90,67*,-3,2,6,72*
O=C(COC(=O)C1CCC1)Nc1cc(S(=O)(=O)N2CCOCC2)ccc1Cl,/,106,/,/,/,/,/
Cc1ccc(/C=C/C(=O)OCC(=O)NC(C)c2ccccc2)o1 (configuration not stated),/,98,54*,5,4,6,38*
O=C(COC(=O)/C=C/c1ccccc1)NC1CC1,/,103,54*,1,-1,8,33*
COc1ccc(C(=O)OCC(=O)NCCc2ccc(F)cc2)cc1S(=O)(=O)N1CCOCC1,/,108,66*,7,8,13,47*
CC(C)c1cccc(C(C)C)c1NC(=O)COC(=O)C1=COCCO1,-8,117,68*,-1,6,6,57*
CN(C)/C=C1\Oc2ccc3ccccc3c2C1=O,1,94,0,1,3,1,/
O=c1oc(-c2ccc([N+](=O)[O-])cc2)nc2ccc(O)cc12,-4,94,85*,5,7,11,67*
CC(CCc1ccccc1)NC(=O)COC(=O)c1ccc(NC(=O)CC#N)cc1 (configuration not stated),-12,100,54*,-17,3,-1,51*
Cc1ccc(N=C(NOC(=O)c2ccccc2)c2nonc2N)c(C)c1,6,105,68*,5,-1,-7,67*
C[C@@H]1CN([C@H](C)CO)C(=O)CCCn2nncc2CO[C@H]1CN(C)S(=O)(=O)c1ccc(Oc2ccccc2)cc1,/,79,/,/,/,/,/
O=C(CCC(=O)N1CCCC1)Nc1ccc(Cl)c(Cl)c1,-4,107,54*,23,-6,3,57*
O=C(ON=C1CCSCC1)c1ccccc1,-1,102,78*,8,1,5,76*
COCCN(CC(=O)NCC1CCCO1)C(=O)CCC(=O)Nc1ccccn1 (configuration not stated),-16,102,-4,5,2,8,/
O=c1cc(-c2ccccc2)[nH]n1-c1nc2ccccc2s1,-12,109,42*,15,3,17,47*
SMILES,PfM18AAP inh,Pemphigus Ab inh,PAFAH2 inh,pPAFAH inh,PAFAH1B2 FP inh,PAFAH1B3 FP inh,PAFAH2 FP conf
CN(C)Cc1c(O)ccc2c(=O)c(-c3ccc(Cl)cc3)coc12,-11,92,1,8,3,7,/
O=C1c2ccccc2C(=O)c2c1cccc2N(CCO)CCO,2,132,-2,2,4,5,/
COC(=O)C(NC(=O)CCc1c(C)nc2c(c(C)nn2-c2ccccc2)c1C)C(C)C (configuration not stated),9,98,9,/,3,3,/
CC(C)(C)NC(=O)COC(=O)c1ccc(NC(=O)CC#N)cc1,5,99,67*,7,4,2,53*
Cc1cc(C(=O)N2CCN(Cc3ccccc3)CC2)ccc1[N+](=O)[O-],15,106,119*,-6,-2,10,2
Cc1cc(=O)n2[nH]c(SCc3ccccc3Cl)nc2n1,0,95,40*,21,4,6,28
CN1CCN(c2nc3c(c(=O)n(C)c(=O)n3C)n2CC(=O)C23CC4CC(CC(C4)C2)C3)CC1,0,99,3,1,-2,6,/
Nc1nn2c(C(F)(F)F)cc(=O)[nH]c2c1N=Nc1cccc(F)c1,-5,80,14,11,11,16,/
O=C1OC(c2ccc3c(c2)OCO3)N(C(=O)c2ccc(Cl)c(Cl)c2)c2ccccc21 (configuration not stated),8,106,48*,-11,5,0,47*
COc1cc(C(=O)OCC(=O)Nc2cccc(S(=O)(=O)N3CCCC3)c2)ccc1OCC(C)C,/,95,45*,3,-7,0,45*
CC(C)C(=O)Nc1cc(C(F)(F)F)ccc1-n1ccnc1,-11,102,1,4,0,4,/
CC1CC1C(=O)N(C)CC(=O)Nc1cccc(F)c1 (configuration not stated),/,95,-4,2,3,3,/
O=C(CCS(=O)(=O)c1ccccc1)N1CCN(c2ccccc2)CC1,2,105,11,-1,3,-5,/
COc1ccc(CC(=O)OCC(=O)Nc2ccc(Cl)cn2)cc1,5,112,2,16,5,-7,/
Cc1cccc(-c2noc(C(C)NC(=O)c3ccco3)n2)c1 (configuration not stated),4,99,-4,-1,-1,-2,/
O=C(NC(=S)Nc1cnc2ccccc2c1)c1ccccc1,4,105,-1,3,-3,9,/
